For 40 compounds, outcome and Potency results are on record in PubChem BioAssay (Tox21).

Molecules are shown by their SMILES. Records with an inconclusive call do not appear. The source holds several records for some structures; these can differ, active in one and inactive in another. The source made the active and inactive calls. Unless noted, the call rests on the fitted dose curve; in most records, active means well fitted curve in the direction sought with a large enough effect in the repeat runs; inconclusive means weak or mixed curves; inactive means no such curve, though single readings can be large; an effect the other way counts as inactive or inconclusive.

Experiment [1] is described as follows: qHTS assay to identify small molecule agonists of the peroxisome proliferator-activated receptor delta (PPARd) signaling pathway - cell viability counter screen (AID 743211). Further: nearly all actives have a fitted effect of over 55% in size. A digest of the protocol:
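Luminescent ATP viability assay (CellTiter-Glo, 30 min RT) in UAS-bla HEK293H cells carrying the PPAR delta reporter construct, 3000 cells/well, after a 17 h compound treatment at 37 C.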

In experiment [2] the target is Peroxisome proliferator-activated receptor delta (Homo sapiens) (UniProt Q03181). Put plainly: qHTS assay to identify small molecule agonists of the peroxisome proliferator-activated receptor delta (PPARd) signaling pathway (AID 743212; calls by dose curve). In outline: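 GeneBLAzer UAS-bla HEK293H cells carrying a PPARδ construct were exposed to compounds at 37 °C. Beta-lactamase activity was read by FRET fluorescence after 2 h at room temperature with LiveBLAzer B/G substrate.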

Experiment [3] has the same target. Put plainly: qHTS assay to identify small molecule antagonists of the peroxisome proliferator-activated receptor delta (PPARd) signaling pathway (AID 743215; active means well fitted inhibition curve with a large enough effect in the signal ratio in the repeat runs, not every such curve was filed as active; the % refers to the signal ratio;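 further: cells stimulated with agonist L165041 at 300 nM final during compound exposure; series mostly up to about 62 µM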). A digest of the protocol: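 Read-out is beta-lactamase FRET fluorescence, measured 2 h after substrate addition at room temperature. Beforehand, UAS-bla HEK293H cells carrying the PPARd reporter were exposed to compounds with L165041 at 300 nM final for 17 h at 37 C.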

Experiment [4] has as its target Bile acid receptor (Homo sapiens) (UniProt Q96RI1). Nature of the experiment: qHTS assay to identify small molecule antagonists of the farnesoid-X-receptor (FXR) signaling pathway (AID 743217; active means well fitted inhibition curve with a large enough effect in the signal ratio in the repeat runs, not every such curve was filed as active; the % refers to the signal ratio). In outline:
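HEK 293T FXR-UAS-bla, 5000 cells/well; compound + CDCA 50 uM final; 16 h, 37 °C; B/G FRET substrate 2 h RT; fluorescence.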

Experiment [5] is described as follows: qHTS assay to identify small molecule agonists of the farnesoid-X-receptor (FXR) signaling pathway - cell viability counter screen (AID 743218). Further: nearly all actives have a fitted effect of over 45% in size. Further: potency means the concentration at half of the fitted maximal effect. In outline: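 HEK 293T FXR-bla cells; 5 h pre-incubation, 16 h compound exposure at 37 C; LiveBLAzer substrate 2 h RT, then CellTiter-Glo 30 min RT, luminescence.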
Experiment [6] has as its target Bile acid receptor (Homo sapiens) (UniProt Q96RI1). Nature of the experiment: qHTS assay to identify small molecule agonists of the farnesoid-X-receptor (FXR) signaling pathway (AID 743220; active means well fitted activation curve with a large enough effect in the signal ratio in the repeat runs, not every such curve was filed as active; the % refers to the signal ratio). A digest of the protocol: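 Beta-lactamase reporter under UAS control in GeneBLAzer FXR HEK 293T cells (5000/well) measured with LiveBLAzer FRET substrate after 2 h at room temperature. Compound exposure lasted 16 h at 37C.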

A short description of experiment [7]: qHTS assay to identify small molecule antagonists of the farnesoid-X-receptor (FXR) signaling pathway - cell viability counter screen (AID 743221; active means well fitted cell-killing curve with a large enough effect in the repeat runs, not every such curve was filed as active; further: nearly all actives have a fitted effect of over 50% in size; further: potency means the concentration at half of the fitted maximal effect). A digest of the protocol:
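In GeneBLAzer FXR-UAS-bla HEK 293T cells stimulated with 50 uM chenodeoxycholic acid (final), compounds acted for 16 h at 37 C. Viability was assessed afterwards by CellTiter-Glo luminescence.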

Experiment [8] can be described thus: qHTS assay to identify small molecule antagonists of the peroxisome proliferator-activated receptor delta (PPARd) signaling pathway - cell viability counter screen (AID 743213). Further: nearly all actives have a fitted effect of over 50% in size. In outline:
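HEK293H PPARd UAS-bla cells, 5 h pre-incubation, compound + L165041 300 nM final, 17 h 37 C; B/G FRET substrate 2 h RT; then CellTiter-Glo 30 min RT, luminescence.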

For experiment [9], the target named is Vitamin D3 receptor (Homo sapiens) (UniProt P11473). Nature of the experiment: qHTS assay to identify small molecule agonists of the vitamin D receptor (VDR) signaling pathway (AID 743222; calls by dose curve). A digest of the protocol:
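VDR-bla cells, 2,000/well; 4 h preincubation 37C; cpd (DMSO) 16 h; LiveBLAzer B/G substrate 2 h RT; fluorescence intensity read.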

The target is the same in experiment [10]. Put plainly: qHTS assay to identify small molecule antagonists of the vitamin D receptor (VDR) signaling pathway (AID 743223; active means well fitted inhibition curve with a large enough effect in the signal ratio in the repeat runs, not every such curve was filed as active; the % refers to the signal ratio). In outline:
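Agonist 1alpha,25-dihydroxyvitamin D3 (3 nM in well) was added with each compound to VDR-bla cells preincubated 4 h. Cells stood 16 h at 37C, then FRET substrate 2 h at room temperature; fluorescence intensity recorded.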

Chain of Vitamin D3 receptor (Homo sapiens) (P11473 whole entry, looked up): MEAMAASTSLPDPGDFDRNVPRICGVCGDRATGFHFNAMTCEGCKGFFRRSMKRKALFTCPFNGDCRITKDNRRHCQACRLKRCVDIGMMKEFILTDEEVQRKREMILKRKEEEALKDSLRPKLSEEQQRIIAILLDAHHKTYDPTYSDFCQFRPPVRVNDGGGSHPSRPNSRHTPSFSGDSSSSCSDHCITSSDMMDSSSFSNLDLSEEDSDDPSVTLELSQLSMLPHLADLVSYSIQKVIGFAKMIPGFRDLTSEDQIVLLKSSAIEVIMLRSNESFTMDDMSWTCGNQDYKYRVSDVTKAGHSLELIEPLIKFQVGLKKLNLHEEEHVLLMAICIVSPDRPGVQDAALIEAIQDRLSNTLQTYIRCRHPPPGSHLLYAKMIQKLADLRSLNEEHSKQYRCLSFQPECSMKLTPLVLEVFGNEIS
Chain of Peroxisome proliferator-activated receptor delta (Homo sapiens) (Q03181 whole entry, looked up): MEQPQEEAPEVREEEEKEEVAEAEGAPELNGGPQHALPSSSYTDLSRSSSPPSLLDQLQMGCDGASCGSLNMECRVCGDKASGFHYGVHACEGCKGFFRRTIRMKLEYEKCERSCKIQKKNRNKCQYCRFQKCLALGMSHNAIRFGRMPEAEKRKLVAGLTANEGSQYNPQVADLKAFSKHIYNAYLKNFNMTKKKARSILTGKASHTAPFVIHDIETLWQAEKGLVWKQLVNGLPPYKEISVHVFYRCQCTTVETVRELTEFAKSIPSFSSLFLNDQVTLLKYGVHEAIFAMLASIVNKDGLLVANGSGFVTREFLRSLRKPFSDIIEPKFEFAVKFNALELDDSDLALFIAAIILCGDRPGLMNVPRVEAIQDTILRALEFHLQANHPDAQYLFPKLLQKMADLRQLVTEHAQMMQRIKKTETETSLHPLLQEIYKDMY
Chain of Bile acid receptor (Homo sapiens) (Q96RI1 whole entry, looked up): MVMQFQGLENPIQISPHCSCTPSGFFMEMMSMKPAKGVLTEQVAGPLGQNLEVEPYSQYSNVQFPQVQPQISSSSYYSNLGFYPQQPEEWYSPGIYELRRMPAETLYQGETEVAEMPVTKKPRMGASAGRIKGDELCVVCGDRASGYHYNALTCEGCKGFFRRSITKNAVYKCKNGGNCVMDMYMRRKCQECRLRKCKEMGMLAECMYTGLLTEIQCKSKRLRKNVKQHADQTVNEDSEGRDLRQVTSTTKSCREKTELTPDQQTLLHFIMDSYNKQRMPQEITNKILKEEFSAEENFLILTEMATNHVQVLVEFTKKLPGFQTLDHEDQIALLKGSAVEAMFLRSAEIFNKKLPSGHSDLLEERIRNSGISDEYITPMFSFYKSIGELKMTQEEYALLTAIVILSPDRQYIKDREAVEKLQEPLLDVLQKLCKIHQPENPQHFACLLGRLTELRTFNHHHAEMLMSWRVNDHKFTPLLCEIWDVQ

As for `CCCCC(CC)CO` (centres undefined), the call in experiment [1], in [2], in [4] and in experiment [6] was inactive. Also, the Potency entry in [3], in experiment [5] and in [7] was “inactive” throughout.
In the case of `CCCCOC(=O)COc1ccc(Cl)cc1Cl`, the compound was classed as inactive in experiment [1], in [8], in experiment [4], in [6] and in experiment [9]. For the same compound, the Potency entry in [5] and in [7] was “inactive” in each case.
For the compound `CCCCCCCCCCCCOCCO`, the compound was classed as inactive in experiment [1] and in experiment [8]. Moreover, the Potency result in experiment [5] and in [7] was “inactive” in each case.
Turning to `Oc1cccc2ccccc12`, the compound was called inactive in [1], in experiment [8], in experiment [4], in experiment [6], in experiment [9] and in experiment [10]. Further, the Potency entry in [5] and in [7] was “inactive” each time.
Take `Fc1ccc(Br)cc1`: the result in experiment [1], in [8] and in [9] was inactive. Besides, the Potency result in [5] and in [7] was “inactive” throughout.
On to `C=C(C)C(=O)Nc1ccc(Cl)c(Cl)c1`, for which the call in [1], in experiment [8] and in experiment [9] was inactive. Besides, the Potency result in [5] and in experiment [7] was “inactive” each time.
As to `C=CCOC(=O)c1ccccc1C(=O)OCC=C`, the compound was called inactive in [1], in experiment [8], in experiment [4] and in experiment [6]. The Potency entry in experiment [5] and in experiment [7] was “inactive” throughout.
`O=c1[nH]c(=O)n([C@H]2C[C@H](O)[C@@H](CO)O2)cc1Br`: the compound was classed as inactive in [1], in experiment [2], in experiment [4], in experiment [6] and in experiment [10]. The Potency result in [5] and in experiment [7] was “inactive” in each case.
Turning to `CC(=O)CC(=O)Nc1ccccc1C`, the compound was classed as inactive in experiment [1] and in [8]. The Potency result in experiment [5] and in experiment [7] was “inactive” throughout.
As to `CC[C@H](C)C(=O)O[C@H]1C[C@@H](C)C=C2C=C[C@H](C)[C@H](CC[C@@H]3C[C@@H](O)CC(=O)O3)[C@H]21`, the compound was classed as inactive in experiment [2], in experiment [4] and in experiment [6]. For the same compound, the Potency result in [3] was “inactive”. Besides, the Potency in experiment [5] was 62.5 µM (active) and inactive; in experiment [7], 62.5 µM (active) and inactive.
Take `C#CCN(C)Cc1ccccc1`: the call in [1] and in experiment [2] was inactive. The Potency result in experiment [3], in experiment [5] and in experiment [7] was “inactive” each time.
As for `OCCOCCOCCO`, the call in experiment [1], in [8] and in experiment [9] was inactive. In addition, the Potency entry in experiment [5] and in experiment [7] was “inactive” throughout.
As to `c1ccc2scnc2c1`, the result in experiment [1] and in [2] was inactive. The Potency entry in experiment [5] and in experiment [7] was “inactive” throughout.
On to `CC(C)c1ccc(S(=O)(=O)O)cc1`, for which the result in experiment [1] and in [8] was inactive. The Potency result in experiment [5] and in experiment [7] was “inactive” in each case.
`CC(=O)Nc1cccc(O)c1`: in [1], the outcome was inactive. For the same compound, the Potency result in experiment [5] and in experiment [7] was “inactive” each time.
Regarding `CCc1cccc(C)c1N`, the compound was classed as inactive in experiment [1], in [2] and in experiment [9]. The Potency entry in [3], in experiment [5] and in experiment [7] was “inactive” throughout.
For `CCCSc1ccc2nc(NC(=O)OC)[nH]c2c1`, in [1], the result was inactive. In addition, the Potency entry in experiment [5] was “inactive”.
For `CC1=C(C)S(=O)(=O)CCS1(=O)=O`, the compound was classed as inactive in experiment [1], in [2] and in [9]. In addition, the Potency result in experiment [3], in experiment [5] and in [7] was “inactive” each time.
Regarding `O=S1(=O)CC=CC1`, the outcome in [1], in experiment [2], in [9] and in experiment [10] was inactive. Further, the Potency result in experiment [3], in experiment [5] and in experiment [7] was “inactive” throughout.
On to `C=C(C)C(=O)OCCOCCOCCOC(=O)C(=C)C`, for which, in [1], the call was inactive. The Potency result in experiment [5] and in experiment [7] was “inactive” throughout.
Regarding `COCCCOc1ccnc(CS(=O)c2nc3ccccc3[nH]2)c1C` (centres undefined), the call in experiment [1] was inactive. For the same compound, the Potency entry in experiment [5] and in experiment [7] was “inactive” each time.
Consider `Cc1occc(=O)c1O`, for which the compound was called inactive in [1] and in experiment [8]. Further, the Potency entry in experiment [5] and in [7] was “inactive” throughout.
For `CCCCC(CC)COC(=O)CS` (centres undefined), the call in [1], in [8] and in experiment [10] was inactive. Further, the Potency entry in experiment [5] and in experiment [7] was “inactive” in each case.
In the case of `OCCOCCN1CCN(C2=Nc3ccccc3Sc3ccccc32)CC1`, the compound was classed as inactive in experiment [1], in [4] and in experiment [6]. For the same compound, the Potency entry in experiment [5] and in experiment [7] was “inactive” in each case.
As for `CCCCCCCCCCCCCCO`, the outcome in experiment [1] and in [8] was inactive. Besides, the Potency entry in experiment [5] and in [7] was “inactive” in each case.
On to `CCN(CC)c1ccc(C(=O)c2ccccc2C(=O)O)c(O)c1`, for which the compound was classed as inactive in experiment [1] and in experiment [8]. Also, the Potency result in [5] and in experiment [7] was “inactive” throughout.
Take `Cc1cccnc1`: the compound was called inactive in experiment [1] and in experiment [10]. The Potency result in experiment [5] and in [7] was “inactive” in each case.
As for `NNc1nncc2ccccc12`, the outcome in [1] was inactive. Also, the Potency result in [5] and in [7] was “inactive” each time.
With `COc1ccc2cc([C@H](C)C(=O)O)ccc2c1`, the result in experiment [1] and in experiment [10] was inactive. In addition, the Potency entry in [5] and in experiment [7] was “inactive” throughout.
In the case of `CC1CCC2CC1C2(C)C` (centres undefined), the outcome in experiment [1], in experiment [4] and in experiment [6] was inactive. Moreover, the Potency result in experiment [5] and in experiment [7] was “inactive” each time.
For the compound `CCC(O)OCCCOC` (centres undefined), the outcome in [1], in experiment [2] and in experiment [9] was inactive. For the same compound, the Potency entry in experiment [3], in [5] and in experiment [7] was “inactive” each time.
As for `O=C(O)[C@H](O)[C@@H](O)[C@H](O)[C@H](O)CO`, the result in experiment [1], in experiment [2] and in experiment [10] was inactive. The Potency result in experiment [3], in experiment [5] and in experiment [7] was “inactive” in each case.
For the compound `CCC(O)OC(O)CC` (centres undefined), the result in experiment [1] and in [8] was inactive. Also, the Potency result in experiment [5] and in experiment [7] was “inactive” throughout.
Take `O=P(OC(CCl)CCl)(OC(CCl)CCl)OC(CCl)CCl`: the outcome in experiment [1], in experiment [2] and in experiment [9] was inactive. Besides, the Potency entry in [3], in [5] and in experiment [7] was “inactive” each time.
Turning to `CC1=CC(=O)NS(=O)(=O)O1`, the result in [1], in [8], in experiment [4], in [6], in [9] and in [10] was inactive. Besides, the Potency result in [5] and in [7] was “inactive” in each case.
As for `CN(C)CCC(c1ccc(Cl)cc1)c1ccccn1` (centres undefined), the Potency entry in experiment [5] and in experiment [7] was “inactive” in each case.
Turning to `O=C(O)c1ccc2c(c1)C(=O)OC2=O`, the call in experiment [1], in [4], in experiment [6], in experiment [9] and in [10] was inactive. For the same compound, the Potency entry in [5] and in experiment [7] was “inactive” each time.
Turning to `CC(C)CC(=O)CC(C)C`, the call in experiment [1] and in [8] was inactive. Moreover, the Potency entry in [5] and in experiment [7] was “inactive” in each case.
Consider `O=[N+]([O-])c1ccc(/C=C/c2ccc([N+](=O)[O-])cc2S(=O)(=O)O)c(S(=O)(=O)O)c1`, for which the result in experiment [1] was inactive. For the same compound, the Potency entry in experiment [5] and in [7] was “inactive” each time.
Consider `CCc1ccc(CCOc2ccc(CC3SC(=O)NC3=O)cc2)nc1` (centres undefined), for which the compound was called inactive in experiment [1] and in experiment [8]. In addition, the Potency entry in experiment [7] is “inactive”.
